Test [1] is described as follows: compounds altering circadian rhythm period length – cell-based, LOPAC library, luminescence reporter (AID 2774; call rule not given here;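 note: values are relative to mean of DMSO wells on each plate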). Conditions: circadian reporter cells, at 7 µM, actives lie on both sides.
Test [2] can be described thus: P. berghei load reduction in hepatocytes – cell-based, HepG2, luciferase luminescence, HepG2 viability, primary screen (AID 624349; in the data active = parasite load remaining mostly below about 12%, no sharp cut-off; inactive = mostly above about 10%;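 note: 100% = mean of DMSO negative control wells on the same plate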). Conditions: P. berghei liver stage in HepG2, luciferase luminescence, concentration not given here; parasite load remaining: stronger effect = lower value; viability: measured here: HepG2 viability without parasites.
Test [3] deals with Hepatitis C virus NS3 helicase. As to the kind of experiment: blockers of NS3h binding to ssDNA – biochemical, fluorescence polarization, LOPAC1280 library, primary screen (AID 687035; in the data active = inhibition above about 37%). Conditions: Purified HCV NS3 helicase, Cy5-dT15 ssDNA binding fluorescence polarization; stronger effect = higher value; concentration not given here. For orientation: Polarisation of emitted light reports the rotation of a fluorescent probe.

The nature of test [4]: compounds altering Cy5-DNA-NS3h complex signal – biochemical, LOPAC1280, artefact control for HCV NS3 helicase inhibitor project (AID 687037; call rule not given here). The following applies: Cy5-DNA-NS3h complex fluorescence interference counterscreen.
Test [5] has as its system Aerobactin synthetase IucA (Klebsiella pneumoniae). As to the kind of experiment: inhibition of K. pneumoniae IucA enzyme – biochemical, Tocris library, absorbance (AID 1345561; call rule not given here;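 note: 100% = enzyme without compound and 0% = no enzyme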). The following applies: purified IucA enzyme assay, absorbance (OD) read-out; stronger effect = lower value;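 tested at 8 µM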.
Test [6] in a line: viability loss with induced miR-34 in A549 – imaging, A549 dox-inducible miR-34, nuclei and caspase counts, primary screen (AID 1347080;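 active = compounds whose cell count with miR-34 switched on is under 0.7 times the count with it off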). The following applies: A549 miR-34 inducible, Hoechst nuclei count, 48 h.
Test [7] in a line: blockers of cellular phospholipid synthesis – cell-based, LOPAC library, screen 4, primary screen (AID 1347384; call rule not given here). Conditions: animal cells, phospholipid biosynthesis inhibition screen; at 10 µM.
Test [8] can be described thus: MELAS cybrid and Rieske KO viability enhancers – cell-based, MELAS cybrids, Rieske KO mouse fibroblasts, CellTiter-Glo, primary screen (AID 1508586;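 active = mean z-score across replicates of 1.96 or higher in either the MELAS or the Rieske mutant cell line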;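 note: z relative to plate mean and SD of compound and empty wells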). Conditions: low glucose.
A short description of test [9]: galactose survival enhancers in mitochondrial complex I cybrids – cell-based, galactose medium, ATP luminescence, primary screen (AID 1645843;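 active = z-score of at least 1.8 in each of two replicates, scored against plate mean and spread of sample wells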;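 note: positive z means more ATP and so rescue of galactose-driven cybrid death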). Conditions: complex I mutant cybrid cells, 72 h, stronger effect = higher value.
Test [10] in a line: compounds altering HSF1 focus formation in cells – imaging, Selleck Cancer Library (AID 1347162; in the data active = plate-normalised HSF1 focus index below about 0.46). Conditions: human cells, HSF1 nuclear foci imaging, at 10 µM; SSMD: measured here: HSF1 foci SSMD mean; cell count: measured here: cell number; plate-normalised HSF1 focus index: stronger effect = lower value.
Test [11] is described as follows: drug combination growth inhibition, ovarian cancer – cell-based, oncology-focused library, rucaparib conditional, profiling panel (AID 1508598). Conditions: patient-derived ovarian cancer cells, CellTiter-Glo viability, 144 h, stronger effect = lower value. (In general: In ATP-based viability assays light output follows the ATP content of the culture.)
Test [12] in a line: compounds altering viability of human ES cells (AID 493140; call rule not given here;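 note: cells exposed to compounds for four days before counting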). The following applies: human embryonic stem cell survival screen; stronger effect = higher value.
Test [13] can be described thus: chitosan synthesis blockers in C. neoformans – flow cytometry, Cibacron Brilliant Red staining (AID 1347148; call rule not given here;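 note: compound exposure lasted three days at 37 degrees C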). Conditions: Cryptococcus neoformans chitosan, stronger effect = lower value; at 10 µM unless noted. (In general: A flow cytometer gives signals particle by particle.)
The mark [14] stands for this setting: stronger effect = lower value, cell number ratio, induced over uninduced.
Where [15] appears, read: measured here: relative caspase fold change +Dox/-Dox.
Where [16] appears, read: measured here: total cells with miR-34 induction, stronger effect = lower value.
The mark [17] stands for this setting: measured here: total cells without miR-34 induction.
Setting [18] is: MELAS cybrid survival, CellTiter-Glo 48 h, stronger effect = higher value.
[19] abbreviates: Rieske KO mouse fibroblast survival, CellTiter-Glo 72 h.

One may read the viability as a read-out of living cells in per cent, often relative to untreated cells. The inhibition is the drop in the measured response relative to a control, in per cent. The remaining activity is the signal under treatment as a percentage of the control signal.

Each structure is given as a SMILES string. Values joined by “and” are separate entries in the source; they are usually repeats but may differ in a detail not shown here. Identical values can stand only once. Active and inactive are the calls of the source.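 Rule for the calls, unless noted: active = normalized viability below 100% at a tested concentration; inactive = the rest.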

`CC(C)NC[C@H](O)COc1ccc(CC(N)=O)cc1`: in test [1], the period change is -0.06 h (inactive). The parasite load remaining in test [2] was 111% (inactive). In addition, the viability in test [2] came to 102%. The inhibition in [3] is -2% (inactive). Besides, the fluorescence ratio (interference) in [4] is 1 (inactive). For the same compound, the remaining activity in [5] was 87% (inactive). Further, the fold change in test [6] (setting [14]) is 1.04 (inactive) and 0.889 (inactive) and 0.97 (inactive); in test [6] (setting [15]) it was 1.51 and 1.14 and 0.697. Also, the cell count in [6] (setting [16]) is 7050 and 9340 and 9400; in test [6] (setting [17]), 6770 and 10500 and 9690. For the same compound, the result in [7] was inactive. The z-score was -0.419 (inactive) in test [8] (setting [18]); -1.01 in test [8] (setting [19]); 0.305 (inactive) and -0.32 (inactive) in test [9].
With `CC(NC(=O)c1ccccc1N=Cc1c(O)ccc2ccccc12)c1ccccc1` (configuration not stated), in test [5], the remaining activity is 102% (inactive). In addition, the fold change in test [6] (setting [14]) was 0.954 (inactive) and 0.917 (inactive); in test [6] (setting [15]) it was 0.477 and 1.5. The cell count was 7190 and 7160 in test [6] (setting [16]); 7540 and 7810 in test [6] (setting [17]); 7320 in test [10]. Moreover, the SSMD in test [10] stood at 1.72. Besides, in [10], the plate-normalised HSF1 focus index was 1.11 (inactive). Moreover, the z-score was -0.168 (inactive) in test [8] (setting [18]), -0.189 in [8] (setting [19]) and 0.205 (inactive) in test [9]. The viability in test [11] (at 0.000305 µM, OCI-C5x cells, with rucaparib 10 µM, 100% = cells with rucaparib alone) was 111% (inactive); in [11] (at 0.000305 µM, OCI-C5x cells, without rucaparib), 99.9% (active); in test [11] (at 0.000305 µM, OCI-P5x cells, with rucaparib 20 µM, 100% = cells with rucaparib alone) it was 102% (inactive); in test [11] (at 0.000305 µM, OCI-P5x cells, without rucaparib), 90.3% (active); in test [11] (at 0.00122 µM, OCI-C5x cells, with rucaparib 10 µM, 100% = cells with rucaparib alone) it was 122% (inactive); in [11] (at 0.00122 µM, OCI-C5x cells, without rucaparib), 121% (inactive). In addition, the viability in test [11] (at 0.00122 µM, OCI-P5x cells, with rucaparib 20 µM, 100% = cells with rucaparib alone) is 103% (inactive); in [11] (at 0.00122 µM, OCI-P5x cells, without rucaparib), 95.7% (active); in [11] (at 0.00488 µM, OCI-C5x cells, with rucaparib 10 µM, 100% = cells with rucaparib alone), 119% (inactive); in [11] (at 0.00488 µM, OCI-C5x cells, without rucaparib), 126% (inactive); in [11] (at 0.00488 µM, OCI-P5x cells, with rucaparib 20 µM, 100% = cells with rucaparib alone) it was 106% (inactive); in test [11] (at 0.00488 µM, OCI-P5x cells, without rucaparib), 96.5% (active). The viability was 121% (inactive) in [11] (at 0.0195 µM, OCI-C5x cells, with rucaparib 10 µM, 100% = cells with rucaparib alone); 119% (inactive) in test [11] (at 0.0195 µM, OCI-C5x cells, without rucaparib); 114% (inactive) in test [11] (at 0.0195 µM, OCI-P5x cells, with rucaparib 20 µM, 100% = cells with rucaparib alone); 100% (active) in test [11] (at 0.0195 µM, OCI-P5x cells, without rucaparib); 112% (inactive) in [11] (at 0.0781 µM, OCI-C5x cells, with rucaparib 10 µM, 100% = cells with rucaparib alone); 119% (inactive) in [11] (at 0.0781 µM, OCI-C5x cells, without rucaparib). Further, the viability in [11] (at 0.0781 µM, OCI-P5x cells, with rucaparib 20 µM, 100% = cells with rucaparib alone) was 108% (inactive); in [11] (at 0.0781 µM, OCI-P5x cells, without rucaparib), 102% (inactive); in test [11] (at 0.313 µM, OCI-C5x cells, with rucaparib 10 µM, 100% = cells with rucaparib alone), 116% (inactive); in test [11] (at 0.313 µM, OCI-C5x cells, without rucaparib), 118% (inactive); in test [11] (at 0.313 µM, OCI-P5x cells, with rucaparib 20 µM, 100% = cells with rucaparib alone) it was 108% (inactive); in test [11] (at 0.313 µM, OCI-P5x cells, without rucaparib), 104% (inactive). For the same compound, the viability in test [11] (at 1.25 µM, OCI-C5x cells, with rucaparib 10 µM, 100% = cells with rucaparib alone) was 116% (inactive); in test [11] (at 1.25 µM, OCI-C5x cells, without rucaparib) it was 126% (inactive); in test [11] (at 1.25 µM, OCI-P5x cells, with rucaparib 20 µM, 100% = cells with rucaparib alone) it was 115% (inactive); in test [11] (at 1.25 µM, OCI-P5x cells, without rucaparib) it was 109% (inactive); in [11] (at 5 µM, OCI-C5x cells, with rucaparib 10 µM, 100% = cells with rucaparib alone) it was 105% (inactive); in test [11] (at 5 µM, OCI-C5x cells, without rucaparib) it was 143% (inactive). For the same compound, the viability in test [11] (at 5 µM, OCI-P5x cells, with rucaparib 20 µM, 100% = cells with rucaparib alone) was 112% (inactive); in test [11] (at 5 µM, OCI-P5x cells, without rucaparib), 108% (inactive).
In the case of `Cc1ccc(-c2nn(C(C)(C)C)c3ncnc(N)c23)cc1`, the survival in [12] was 82.2 (inactive). Further, the remaining activity in test [5] is 109% (inactive). For the same compound, the fold change in test [6] (setting [14]) was 1.15 (inactive) and 0.969 (inactive) and 1.02 (inactive); in test [6] (setting [15]) it was 0.8 and 0.845 and 0.764. Moreover, the cell count is 850 and 2400 and 3230 in [6] (setting [16]); 738 and 2480 and 3170 in test [6] (setting [17]). The fold fluorescence in test [13] is 12.9 [at 177.7 µM] (inactive). Moreover, the z-score in test [8] (setting [18]) is 0.565 (inactive); in test [8] (setting [19]), -0.238; in test [9], 0.19 (inactive).

The values above are taken from PubChem BioAssay.
